Assay results reported in the supplement of paper PMC8728848.
Many of the other results were omitted from the sample, so the strongest signals are more common in it than they were.

Key:
Assay in all cases: glycan array binding signal (z-score within array); higher = stronger binding
Conditions in all cases: glycan notation: IUPAC condensed, linker removed
GalNAc3S(b1-4)GlcNAc3S = target: GalNAc3S(b1-4)GlcNAc3S
Outline: (§1)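 Glycan array binding is given as a within-array Z-score, which can be read as non-binding when negative. The arrays, 3228 of them, came from the Consortium for Functional Glycomics database and were retained only where the protein sequence was available. Z-scores were averaged across arrays of the same protein sequence at different concentrations or buffers and across linkers.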

[1] = target: GlcNAc(b1-2)[GlcNAc(b1-6)]Man(a1-6)[GlcNAc(b1-2)Man(a1-3)]Man(b1-4)GlcNAc(b1-4)GlcNAc
Outline: as §1

GlcNAc(b1-3)Gal(b1-4)Glc = target: GlcNAc(b1-3)Gal(b1-4)Glc
Outline: as §1

[2] = target: GlcNAc(b1-3)Gal(b1-4)GlcNAc
Outline: as §1

[3] = target: GlcNAc(b1-3)Gal(b1-4)GlcNAc(b1-2)[GlcNAc(b1-3)Gal(b1-4)GlcNAc(b1-6)]Man(a1-6)[GlcNAc(b1-3)Gal(b1-4)GlcNAc(b1-2)Man(a1-3)]Man(b1-4)GlcNAc(b1-4)GlcNAc
Outline: as §1

GlcNAc(b1-3)GalNAc = target: GlcNAc(b1-3)GalNAc
Outline: as §1

[4] = target: GlcNAc(b1-3)[GlcNAc(b1-4)][GlcNAc(b1-6)]GlcNAc
Outline: as §1

[5] = target: Man(a1-3)[Man(a1-6)]Man(a1-6)[Man(a1-2)Man(a1-3)]Man(b1-4)GlcNAc(b1-4)GlcNAc
Outline: as §1

[6] = target: Neu5Ac(a2-3)Gal(b1-3)GalNAc(b1-4)Gal(b1-4)Glc
Outline: as §1

[7] = target: Neu5Ac(a2-3)Gal(b1-3)GalNAc(b1-4)[Neu5Ac(a2-3)]Gal(b1-4)Glc
Outline: as §1

[8] = target: Neu5Ac(a2-3)Gal(b1-3)GlcNAc(b1-2)Man(a1-3)[GlcNAc(b1-4)][Neu5Ac(a2-3)Gal(b1-3)GlcNAc(b1-2)Man(a1-6)]Man(b1-4)GlcNAc(b1-4)GlcNAc
Outline: as §1

Neu5Ac(a2-3)Gal(b1-4)Glc = target: Neu5Ac(a2-3)Gal(b1-4)Glc
Outline: as §1

[9] = target: Neu5Ac(a2-3)Gal(b1-4)GlcNAc(b1-3)Gal(b1-4)GlcNAc(b1-3)GalNAc
Outline: as §1

[10] = target: Neu5Ac(a2-3)Gal(b1-4)GlcNAc(b1-3)Gal(b1-4)GlcNAc(b1-3)[Neu5Ac(a2-3)Gal(b1-4)GlcNAc(b1-3)Gal(b1-4)GlcNAc(b1-6)]GalNAc
Outline: as §1

[11] = target: Neu5Ac(a2-3)Gal(b1-4)GlcNAc(b1-6)[Neu5Ac(a2-3)Gal(b1-3)]GalNAc
Outline: as §1

[12] = target: Neu5Ac(a2-3)Gal(b1-4)[Fuc(a1-3)]GlcNAc(b1-3)GalNAc
Outline: as §1

[13] = target: Neu5Ac(a2-6)Gal(b1-4)GlcNAc(b1-2)Man(a1-6)[Gal(b1-4)GlcNAc(b1-2)Man(a1-3)]Man(b1-4)GlcNAc(b1-4)GlcNAc
Outline: as §1

[14] = target: Neu5Ac(a2-6)Gal(b1-4)GlcNAc(b1-2)Man(a1-6)[GlcNAc(b1-2)Man(a1-3)]Man(b1-4)GlcNAc(b1-4)GlcNAc
Outline: as §1

[15] = target: Neu5Ac(a2-6)Gal(b1-4)GlcNAc(b1-3)Gal(b1-4)GlcNAc(b1-6)[Gal(b1-3)]GalNAc
Outline: as §1

[16] = target: Neu5Ac(a2-6)GlcNAc(b1-4)GlcNAc
Outline: as §1

[17] = target: Neu5Ac(a2-8)Neu5Ac(a2-8)Neu5Ac(a2-3)Gal(b1-4)Glc
Outline: as §1

[18] = target: Neu5Ac(a2-8)Neu5Ac(a2-8)Neu5Ac(a2-3)[GalNAc(b1-4)]Gal(b1-4)Glc
Outline: as §1

[19] = target: Neu5Gc(a2-8)Neu5Gc(a2-6)Gal(b1-4)GlcNAc
Outline: as §1

B1: CcfD (Bacteroides vulgatus), A6KYX8 (protein)
chain: MKYKNYFKSIIYLALGAFTLGSCEDFLDRQEDEKLTFDKIWESRNTTQQYWLNAMSFLPNENGSLQGDTEPYLGASDECTIAYDRQYRWINFGTWNPSQVPYYKMDHYYKGIRECNIFLQNVYKCSDPLVTKDQLDEWYWQTRFARAYYYFLMMRDYGPVFLLGDDLLDFTASTEELYRPRNTWDQCVNYVVSEMTQCAESGVVLQQSDLPAAKWGLATVGTCHAVISRLLLYSARPLFNGNKLYSTVKNPDAPDFPELSGVKLFPELDNTKWQKAAEAAKKLIDNPCYELYRAGNDNPYEDYYGVTHETWNKELIWTDRYNGLFSWGVGTVPTGVAGTAYGAVGPTQALVDAYAMNTGWYPITGYEADGTPIVEPLSGYELASELEKSSWIYPSGGWSNKADFEIEAPNMYKDREPRFYVTVFFGGNQWLHGNSATSISFAKGGNGNKSHDYPKSGYLCNRFYDHKLNSSEGQWGNITFPVFRLGEIYLNFIEAVLECKKNGVALDPSYEALAMEKWADLRKRAGLDPITSIYGQVSTEELIQLCRKERQIELAFERHRYFDTRTWMIATQTDNGKMYGMNTSCPLDAGMKGTETPDGFWERTAFETRVFQNKHYLYPFSQRELDRNKLLTQNYGW
glycan array binding signal (z-score) (GalNAc3S(b1-4)GlcNAc3S): -0.21 | glycan array binding signal (z-score) [1]: -0.663 | glycan array binding signal (z-score) (GlcNAc(b1-3)Gal(b1-4)Glc): -0.881 | glycan array binding signal (z-score) [2]: -1.04 | glycan array binding signal (z-score) [3]: 3.38 | glycan array binding signal (z-score) (GlcNAc(b1-3)GalNAc): -0.332 | glycan array binding signal (z-score) [4]: 2.41 | glycan array binding signal (z-score) [5]: -0.673 | glycan array binding signal (z-score) [6]: -0.17 | glycan array binding signal (z-score) [7]: 2.47 | glycan array binding signal (z-score) [8]: -0.526 | glycan array binding signal (z-score) (Neu5Ac(a2-3)Gal(b1-4)Glc): -0.589 | glycan array binding signal (z-score) [9]: -0.693 | glycan array binding signal (z-score) [10]: -0.429 | glycan array binding signal (z-score) [11]: 5 | glycan array binding signal (z-score) [12]: -0.078 | glycan array binding signal (z-score) [13]: 6.49 | glycan array binding signal (z-score) [14]: 7 | glycan array binding signal (z-score) [15]: -0.841 | glycan array binding signal (z-score) [16]: 0.582 | glycan array binding signal (z-score) [17]: -0.871 | glycan array binding signal (z-score) [18]: -0.556 | glycan array binding signal (z-score) [19]: -1.1
